Measured values as given in the antibiotic and cytotoxicity screens of Wong et al. (2023).
Out of some 39,000 compounds screened, about 500 (1.3%) were called active. Shown is part of a subset that was picked to be rich in actives.

Each compound was assayed on S. aureus RN4220 (assay: growth inhibition call (relative growth <= 0.2)). Conditions: 50 µM.

SMILES | growth inhibition call
CN1C(=O)c2cc(NS(=O)(=O)c3ccc(F)cc3)ccc2OC[C@H]2O[C@H](CC(=O)NCC(F)(F)F)CC[C@H]21 | inactive
CCNC1CC(N)C(OC2OC(CN)=CCC2N)C(O)C1OC1OCC(C)(O)C(NC)C1O.O=S(=O)(O)O.O=S(=O)(O)O (configuration not stated) | inactive
C[C@H](CO)N1C[C@H](C)[C@@H](CN(C)S(=O)(=O)c2ccc(F)cc2)Oc2c(NC(=O)c3ccncc3)cccc2C1=O | inactive
C[C@H]1COc2c(C3(N)CC3)c(F)cc3c(=O)c(C(=O)O)cn1c23 | active
COc1ccc(NC(=O)Nc2ccc3c(c2)C(=O)N([C@H](C)CO)C[C@@H](C)[C@@H](CN(C)Cc2ccc(C(=O)Nc4ccccc4N)cc2)O3)cc1 | inactive
NC[C@H]1O[C@H](O[C@H]2[C@H](O[C@@H]3O[C@H](CO)[C@@H](O)[C@H]3O)[C@@H](O)[C@H](N)C[C@@H]2N)[C@H](N)[C@@H](O)[C@@H]1O | inactive
Cc1noc(C)c1S(=O)(=O)N(C)C[C@H]1Oc2ccc(NS(=O)(=O)c3ccccc3)cc2CC(=O)N([C@H](C)CO)C[C@@H]1C | inactive
C[N+]1(C)C[C@H](O)[C@H](C(=O)O)C1 | inactive
Cc1cc(O[C@@H](CCC(F)(F)F)c2ccc(C(=O)NCCC(=O)O)cc2)cc(C)c1-c1ccc(C(C)(C)C)cc1 | active
CCc1oc2ccccc2c1C(=O)c1cc(Br)c(O)c(Br)c1 | active
O=C(C[C@H]1CC[C@H]2[C@@H](COC[C@H](O)CN2C(=O)Nc2cccc(Cl)c2)O1)NCc1ccccc1F | inactive
N#C[C@@H]1N[C@@H](CO)[C@@H]1c1ccccc1 | inactive
C[C@@H]1CN([C@H](C)CO)C(=O)c2cc(NC(=O)Nc3ccc(C(F)(F)F)cc3)ccc2O[C@@H]1CN(C)Cc1ccc(C(F)(F)F)cc1 | inactive
CC(C)c1cc2c(cc1S(=O)(=O)O)[C@@]1(C)CCC[C@@](C)(C(=O)O)[C@@H]1CC2 | inactive
Cc1cc(C(=O)Nc2cccc3c2O[C@H](CN(C)C(=O)Nc2ccc4c(c2)OCO4)[C@H](C)CN([C@H](C)CO)C3=O)n(C)n1 | inactive
C[C@@H]1CN([C@@H](C)CO)C(=O)c2cc(NC(=O)NC3CCCCC3)ccc2O[C@@H]1CN(C)Cc1ccc(Oc2ccccc2)cc1 | inactive
C[C@@H]1CCCCO[C@H](CN(C)C(=O)Nc2ccc(C(F)(F)F)cc2)[C@@H](C)CN([C@H](C)CO)C(=O)c2cc(NS(=O)(=O)c3cn(C)cn3)ccc2O1 | inactive
O=C(C[C@@H]1CC[C@H]2[C@@H](COC[C@H](O)CN2S(=O)(=O)c2ccc(Cl)cc2)O1)NCC1CCCCC1 | inactive
COCC#Cc1ccc2c(c1)O[C@H](CN(C)C(=O)c1ccccc1F)[C@@H](C)CN([C@@H](C)CO)S2(=O)=O | inactive
COc1cccc(C#Cc2cnc3c(c2)C(=O)N([C@@H](C)CO)C[C@H](C)[C@@H](CN(C)C(=O)C2CCOCC2)O3)c1 | inactive
O=C(Cn1cc(CN2C(=O)COC[C@H]2c2ccccc2)nn1)N1CCC2(CC1)C(=O)NCN2c1ccccc1 | inactive

SMILES | growth inhibition call
C[C@@H]1CCCCO[C@@H](CN(C)C(=O)Nc2ccc(C(F)(F)F)cc2)[C@H](C)CN([C@@H](C)CO)C(=O)c2cc(NS(=O)(=O)c3cn(C)cn3)ccc2O1 | active
Cc1cc(Cl)ccc1OCCN1CCN(C(=O)[C@H]2CC[C@@H](N)C2)CC1 | inactive
C[C@H]1CN([C@@H](C)CO)C(=O)c2cc(C#CCN(C)C)cnc2O[C@@H]1CN(C)C(=O)Nc1cccc(F)c1 | inactive
CC[C@@]1(O)C[C@H](O[C@H]2C[C@H](N(C)C)[C@H](O[C@H]3C[C@H](O)[C@H](O[C@H]4CCC(=O)[C@H](C)O4)[C@H](C)O3)[C@H](C)O2)c2c(cc3c(c2O)C(=O)c2c(O)cccc2C3=O)[C@H]1C(=O)OC | inactive
Nc1cc(=O)[nH]c(=O)n1Cc1ccccc1 | inactive
CC(C)NC(=O)N(C)C[C@H]1OCCCC[C@@H](C)Oc2ccc(NC(=O)C3CCCCC3)cc2C(=O)N([C@H](C)CO)C[C@H]1C | inactive
Cc1cncc2cccc(S(=O)(=O)N[C@H]3CN[C@@H](COC(=O)NCCOCCOCCN)C3)c12 | inactive
CCn1cc(C(=O)O)c(=O)c2cc(F)c(N3CCNCC3)cc21 | active
C[C@@H]1CN([C@H](C)CO)S(=O)(=O)c2ccc(-c3cccnc3)cc2O[C@@H]1CN(C)C(=O)c1ccc2c(c1)OCO2 | inactive
O=C(CN1CCNCC1)c1ccc(F)cc1 | inactive
CC1CCC2(C)C(C=O)=CCCC2C1(C)CC1OC(O)C(=O)C12CO2 (configuration not stated) | active
C[C@H](CO)N1C[C@H](C)[C@H](CN(C)S(=O)(=O)c2cn(C)cn2)Oc2ccc(NC(=O)NC3CCCCC3)cc2C1=O | inactive
COc1ccccc1NC(=O)N(C)C[C@H]1Oc2ncc(C#CCN(C)C)cc2C(=O)N([C@@H](C)CO)C[C@@H]1C | inactive
C[C@@H]1CN([C@@H](C)CO)C(=O)c2cc(NS(=O)(=O)c3cn(C)cn3)ccc2O[C@@H](C)CCCCO[C@@H]1CN(C)Cc1ccc(C(F)(F)F)cc1 | inactive
CON=C1CN(c2nc3c(cc2F)c(=O)c(C(=O)O)cn3C2CC2)CC1CN.CS(=O)(=O)O (configuration not stated) | active
COc1ccc2[nH]c(=O)[nH]c(=O)c2c1 | active
NC(=O)NN=Cc1ccc([N+](=O)[O-])o1 | active
CCCNC(=O)N1[C@@H]2Cn3c(cccc3=O)[C@H]1[C@@H](C(=O)NCC(F)(F)F)[C@@H]2CO | inactive
CCS(=O)(=O)Nc1ccc2c(c1)C(=O)N(C)[C@H]1CC[C@@H](CC(=O)NCc3ccc(OC)cc3)O[C@@H]1CO2 | inactive
CC1=C(/C=C/C(C)=C/C=C/C(C)=C/C=C/C=C(C)/C=C/C=C(C)/C=C/C2=C(C)CCCC2(C)C)C(C)(C)CCC1 | inactive
CN1C(=O)c2cc(NC(=O)c3cccs3)ccc2OC[C@@H]2O[C@@H](CC(=O)NCCN3CCCCC3)CC[C@@H]21 | inactive
